The values below come from the supplement of paper PMC12819154, “High-throughput peptide-centric local stability assay extends protein–ligand identification to membrane proteins, tissues and bacteria” (Nature Structural & Molecular Biology, 2025).

UniProt Q96CB8, sequence (Q96CB8 whole entry): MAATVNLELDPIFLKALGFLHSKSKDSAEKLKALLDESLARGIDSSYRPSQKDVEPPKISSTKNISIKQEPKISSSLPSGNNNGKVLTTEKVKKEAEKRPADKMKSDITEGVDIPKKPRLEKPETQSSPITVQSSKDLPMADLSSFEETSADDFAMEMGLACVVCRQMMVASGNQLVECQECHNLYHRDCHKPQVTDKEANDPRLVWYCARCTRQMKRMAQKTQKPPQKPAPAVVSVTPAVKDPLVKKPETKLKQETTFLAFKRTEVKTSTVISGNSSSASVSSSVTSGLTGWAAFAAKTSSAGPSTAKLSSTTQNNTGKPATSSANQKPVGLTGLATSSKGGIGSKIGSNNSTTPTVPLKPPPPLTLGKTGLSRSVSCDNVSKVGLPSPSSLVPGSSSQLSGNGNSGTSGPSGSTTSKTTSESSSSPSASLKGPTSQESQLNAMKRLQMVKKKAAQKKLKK
UniProt Q12815, sequence (Q12815 whole entry): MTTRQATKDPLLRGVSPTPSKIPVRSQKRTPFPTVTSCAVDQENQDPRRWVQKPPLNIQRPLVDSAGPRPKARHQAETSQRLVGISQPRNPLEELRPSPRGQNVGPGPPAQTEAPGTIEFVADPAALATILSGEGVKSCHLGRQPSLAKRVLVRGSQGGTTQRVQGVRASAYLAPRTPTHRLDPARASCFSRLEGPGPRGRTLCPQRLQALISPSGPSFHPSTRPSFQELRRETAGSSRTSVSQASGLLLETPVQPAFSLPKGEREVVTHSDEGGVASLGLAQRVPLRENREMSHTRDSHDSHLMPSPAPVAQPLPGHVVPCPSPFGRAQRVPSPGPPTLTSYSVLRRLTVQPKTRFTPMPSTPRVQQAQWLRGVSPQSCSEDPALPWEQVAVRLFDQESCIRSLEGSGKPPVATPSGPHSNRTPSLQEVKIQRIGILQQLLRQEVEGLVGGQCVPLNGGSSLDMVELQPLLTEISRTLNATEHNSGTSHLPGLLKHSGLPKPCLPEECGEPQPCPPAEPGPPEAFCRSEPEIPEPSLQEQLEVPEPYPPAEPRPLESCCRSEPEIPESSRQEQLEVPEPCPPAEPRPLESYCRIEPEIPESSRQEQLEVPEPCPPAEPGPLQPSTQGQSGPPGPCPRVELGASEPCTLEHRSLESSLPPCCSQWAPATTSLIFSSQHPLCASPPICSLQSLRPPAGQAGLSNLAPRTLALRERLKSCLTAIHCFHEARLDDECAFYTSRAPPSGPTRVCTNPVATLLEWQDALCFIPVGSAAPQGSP
UniProt Q13555, sequence (Q13555 whole entry): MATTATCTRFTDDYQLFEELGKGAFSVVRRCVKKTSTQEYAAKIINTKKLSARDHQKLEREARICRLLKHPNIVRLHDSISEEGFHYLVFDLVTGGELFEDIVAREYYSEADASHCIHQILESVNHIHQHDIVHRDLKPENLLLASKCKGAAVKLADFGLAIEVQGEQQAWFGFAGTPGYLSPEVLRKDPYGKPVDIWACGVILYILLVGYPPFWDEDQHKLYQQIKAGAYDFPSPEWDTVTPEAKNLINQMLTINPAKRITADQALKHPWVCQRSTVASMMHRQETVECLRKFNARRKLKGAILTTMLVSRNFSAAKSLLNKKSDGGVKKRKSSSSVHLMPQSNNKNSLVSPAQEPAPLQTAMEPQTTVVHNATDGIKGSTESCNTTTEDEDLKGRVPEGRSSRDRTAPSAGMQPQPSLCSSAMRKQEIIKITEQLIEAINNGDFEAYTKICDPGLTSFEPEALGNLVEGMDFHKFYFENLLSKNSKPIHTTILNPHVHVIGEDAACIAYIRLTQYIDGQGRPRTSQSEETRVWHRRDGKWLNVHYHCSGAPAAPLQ
UniProt Q9H2G2, sequence (Q9H2G2 whole entry, looked up): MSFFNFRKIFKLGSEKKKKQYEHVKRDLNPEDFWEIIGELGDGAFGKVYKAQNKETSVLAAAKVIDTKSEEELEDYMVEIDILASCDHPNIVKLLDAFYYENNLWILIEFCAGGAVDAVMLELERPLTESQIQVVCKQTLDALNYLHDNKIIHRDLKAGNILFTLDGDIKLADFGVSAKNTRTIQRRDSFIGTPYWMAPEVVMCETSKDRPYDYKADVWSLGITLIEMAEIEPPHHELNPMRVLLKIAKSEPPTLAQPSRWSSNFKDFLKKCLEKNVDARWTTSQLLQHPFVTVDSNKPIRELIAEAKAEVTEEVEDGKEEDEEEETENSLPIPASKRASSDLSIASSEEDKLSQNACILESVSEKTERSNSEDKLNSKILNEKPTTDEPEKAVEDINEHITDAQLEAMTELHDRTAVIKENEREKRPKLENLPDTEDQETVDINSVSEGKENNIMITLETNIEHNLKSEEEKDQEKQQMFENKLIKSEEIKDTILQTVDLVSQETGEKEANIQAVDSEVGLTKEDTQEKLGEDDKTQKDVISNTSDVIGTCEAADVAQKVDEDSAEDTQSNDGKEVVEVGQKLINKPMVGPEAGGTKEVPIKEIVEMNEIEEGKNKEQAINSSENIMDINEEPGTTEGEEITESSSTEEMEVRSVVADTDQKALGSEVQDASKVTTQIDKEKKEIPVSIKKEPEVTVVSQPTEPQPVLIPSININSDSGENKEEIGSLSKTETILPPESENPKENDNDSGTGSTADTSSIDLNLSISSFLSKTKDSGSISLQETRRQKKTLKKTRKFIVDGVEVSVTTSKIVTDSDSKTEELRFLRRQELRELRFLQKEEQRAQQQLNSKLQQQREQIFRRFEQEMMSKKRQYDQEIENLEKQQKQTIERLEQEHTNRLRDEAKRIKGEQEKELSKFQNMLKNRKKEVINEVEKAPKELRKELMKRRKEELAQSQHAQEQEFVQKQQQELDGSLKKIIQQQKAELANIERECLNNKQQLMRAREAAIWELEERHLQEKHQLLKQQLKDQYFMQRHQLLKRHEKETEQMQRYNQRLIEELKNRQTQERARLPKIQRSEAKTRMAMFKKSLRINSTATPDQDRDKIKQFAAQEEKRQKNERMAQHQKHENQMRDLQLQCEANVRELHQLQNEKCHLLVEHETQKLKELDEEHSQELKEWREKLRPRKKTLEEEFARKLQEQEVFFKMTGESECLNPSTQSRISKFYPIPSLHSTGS
UniProt P38919, sequence (P38919 whole entry): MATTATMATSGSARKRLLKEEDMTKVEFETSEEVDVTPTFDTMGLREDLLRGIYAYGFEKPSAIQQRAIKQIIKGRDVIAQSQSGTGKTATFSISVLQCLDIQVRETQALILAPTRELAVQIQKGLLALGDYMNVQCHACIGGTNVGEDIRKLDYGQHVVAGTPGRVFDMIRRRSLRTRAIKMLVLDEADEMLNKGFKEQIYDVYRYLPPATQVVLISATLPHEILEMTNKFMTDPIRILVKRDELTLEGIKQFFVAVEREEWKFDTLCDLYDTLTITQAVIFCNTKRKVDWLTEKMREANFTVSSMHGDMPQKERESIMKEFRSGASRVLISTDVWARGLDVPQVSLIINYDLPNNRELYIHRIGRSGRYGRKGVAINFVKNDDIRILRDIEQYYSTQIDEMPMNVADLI
UniProt O60231, sequence (O60231 whole entry): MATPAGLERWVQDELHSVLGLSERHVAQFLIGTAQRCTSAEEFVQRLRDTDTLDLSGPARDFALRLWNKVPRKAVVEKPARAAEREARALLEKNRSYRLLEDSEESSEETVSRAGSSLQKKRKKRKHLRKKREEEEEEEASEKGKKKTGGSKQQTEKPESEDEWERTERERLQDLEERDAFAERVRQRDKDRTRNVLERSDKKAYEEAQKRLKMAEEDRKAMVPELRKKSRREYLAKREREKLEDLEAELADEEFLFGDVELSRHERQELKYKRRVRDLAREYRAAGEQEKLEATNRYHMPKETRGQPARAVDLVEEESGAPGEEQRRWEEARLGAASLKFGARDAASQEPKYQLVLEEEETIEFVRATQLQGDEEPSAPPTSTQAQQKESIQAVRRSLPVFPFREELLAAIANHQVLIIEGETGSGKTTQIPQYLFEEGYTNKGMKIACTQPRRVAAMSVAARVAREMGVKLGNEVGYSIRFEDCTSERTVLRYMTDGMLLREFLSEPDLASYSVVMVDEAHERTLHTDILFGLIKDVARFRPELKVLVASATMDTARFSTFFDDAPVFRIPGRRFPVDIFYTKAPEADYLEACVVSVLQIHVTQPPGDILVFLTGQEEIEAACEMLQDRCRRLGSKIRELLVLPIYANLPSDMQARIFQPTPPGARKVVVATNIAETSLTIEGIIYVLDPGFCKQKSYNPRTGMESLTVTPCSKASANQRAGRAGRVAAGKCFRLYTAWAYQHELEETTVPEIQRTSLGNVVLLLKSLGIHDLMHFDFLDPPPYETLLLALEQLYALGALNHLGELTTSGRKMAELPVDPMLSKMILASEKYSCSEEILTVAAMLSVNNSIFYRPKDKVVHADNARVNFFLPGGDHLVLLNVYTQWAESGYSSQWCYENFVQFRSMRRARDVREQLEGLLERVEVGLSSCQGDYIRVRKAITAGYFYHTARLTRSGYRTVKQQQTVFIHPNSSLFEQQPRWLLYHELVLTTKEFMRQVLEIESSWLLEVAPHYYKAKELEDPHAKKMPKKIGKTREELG
UniProt Q0VDG4, sequence (Q0VDG4 whole entry): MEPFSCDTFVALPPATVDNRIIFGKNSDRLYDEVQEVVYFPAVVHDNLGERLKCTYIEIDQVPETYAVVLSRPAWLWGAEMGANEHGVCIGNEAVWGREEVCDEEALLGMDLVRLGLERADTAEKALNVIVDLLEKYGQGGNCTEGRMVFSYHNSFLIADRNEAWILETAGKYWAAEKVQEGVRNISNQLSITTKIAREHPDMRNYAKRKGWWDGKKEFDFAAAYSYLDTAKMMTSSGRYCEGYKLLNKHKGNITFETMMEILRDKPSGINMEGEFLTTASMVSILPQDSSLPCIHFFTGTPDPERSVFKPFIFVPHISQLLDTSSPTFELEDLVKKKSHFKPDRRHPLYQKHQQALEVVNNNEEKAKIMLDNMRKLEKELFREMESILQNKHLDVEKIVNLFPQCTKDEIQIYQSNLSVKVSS

Compound in the experiment: CN[C@@H]1C[C@H]2O[C@@](C)([C@@H]1OC)n1c3ccccc3c3c4c(c5c6ccccc6n2c5c31)C(=O)NC4 [staurosporine]
Nature of the experiment: log2 fold change of tryptic peptide abundance, ligand vs vehicle (limited proteolysis) (log2 ratio); higher = more trypsin-susceptible (destabilized). To be noted: ligand concentration: 20 uM; sample: K562 cleared lysate; digestion: 4 min, 22 C (HT-PELSA RT4min, Orbitrap Astral).
As to “UniProt Q16513 (peptide sequence: HPFLVNLFACFQTK, peptide start residue: 717)”, the log2 fold change is -2.07.

With “AKT1 (peptide sequence: HRVTMNEFEYLK, peptide start residue: 143) (UniProt P31749)”, the log2 fold change is -0.676. The same measure for “EIF4A3 (peptide sequence: ETQALILAPTR, peptide start residue: 106) (UniProt P38919)”: 0.375; for “UniProt Q02040 (peptide sequence: STMDFIR, peptide start residue: 72)”: 0.414; for “UniProt P06493 (peptide sequence: HPNIVSLQDVLMQDSR, peptide start residue: 60)”: -1.19. As to “UniProt Q8N4C8 (peptide sequence: GNALKEDCIAYICR, peptide start residue: 122)”, the log2 fold change was -0.573. The same measure for “UniProt O00506 (peptide sequence: LADFGVAGQLTDTQIKR, peptide start residue: 160)”: -1.08; for “SRRM2 (peptide sequence: SLSYSPVER, peptide start residue: 2690) (UniProt Q9UQ35)”: 0.244.

As for “RIPK1 (peptide sequence: IADLGLASFK, peptide start residue: 154) (UniProt Q13546)”, the log2 fold change was -0.814.

For “NQO1 (peptide sequence: SIPTDNQIK, peptide start residue: 263) (UniProt P15559)”, the log2 fold change was determined as 0.728. The same measure for “UniProt Q9NYV4 (peptide sequence: EIVTDKQDALDFKK, peptide start residue: 791)”: -1.83; for “SRPK1 (peptide sequence: HFTEDIQTR, peptide start residue: 507) (UniProt Q96SB4)”: -1.75.

Take “SDAD1 (peptide sequence: TLYTHIVTDIK, peptide start residue: 136) (UniProt Q9NVU7)”: the log2 fold change was -0.683. As to “GART (peptide sequence: GDTVATLSER, peptide start residue: 966) (UniProt P22102)”, the log2 fold change worked out at 0.425. In the case of “UniProt Q14004 (peptide sequence: EGFPITAIR, peptide start residue: 765)” it was -1.01.

Regarding “UniProt P62269 (peptide sequence: KADIDLTKR, peptide start residue: 47)”, the log2 fold change was found to be 0.394. The same measure for “CAMK2G (peptide sequence: GAILTTMLVSR, peptide start residue: 302) (UniProt Q13555)”: -1.14. In the case of “UniProt P45985 (peptide sequence: DIKPSNILLDR, peptide start residue: 229)” it was 0.534. In the case of “SCRN3 (peptide sequence: IMLDNMR, peptide start residue: 369) (UniProt Q0VDG4)” it was 0.327; in that of “UniProt Q16512 (peptide sequence: IADFGLCK, peptide start residue: 756)”, -2.52; in that of “UniProt P25098 (peptide sequence: DLKPANILLDEHGHVR, peptide start residue: 317)”, -0.579. For “PIK3CB (peptide sequence: VFGEDSVGVIFK, peptide start residue: 794) (UniProt P42338)”, the log2 fold change is -0.385. For the target “MAPK11 (peptide sequence: ILDFGLAR, peptide start residue: 166) (UniProt Q15759)”, the log2 fold change was -1.18. The same measure for “INTS12 (peptide sequence: SVSCDNVSK, peptide start residue: 376) (UniProt Q96CB8)”: 1.68; for “TROAP (peptide sequence: SCLTAIHCFHEAR, peptide start residue: 717) (UniProt Q12815)”: 1.24; for “DHX16 (peptide sequence: QQTEKPESEDEWER, peptide start residue: 153) (UniProt O60231)”: 2.31.

Regarding “UniProt Q13131 (peptide sequence: VGKHELTGHK, peptide start residue: 43)”, the log2 fold change is -5. In the case of “ULK2 (peptide sequence: IADFGFAR, peptide start residue: 163) (UniProt Q8IYT8)” it was -1.68; in that of “SLK (peptide sequence: LADFGVSAK, peptide start residue: 171) (UniProt Q9H2G2)”, -3.91.
